# Records with an inconclusive call do not appear. Entries that show only a call come without a potency. Values without a mark were called inactive. Calls of active or inactive are those of the source. Calls come from the whole dose curve; as a rule, active = well fitted curve in the direction sought with a large enough effect; inconclusive = small, poorly fitted or top-dose-only effect, or another doubt; inactive = no such curve, though single readings can be large; an effect the other way counts as inactive or inconclusive.
# Key:
# PA-1 = assay: Primary qHTS to identify gynecologic anti-cancer compounds using libraries of approved drugs and bioactive compounds (AID 1345084); conditions: Gynecologic cancer cell panel viability, ATPlite luminescence, 48 h; series mostly up to 57.5 µM; note: nearly all actives have a fitted effect of over 55% in size
# Outline: (§1)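 Measured: luminescence after ATPlite addition (15 min, RT). Exposure: 48 h, 37 C, 5% CO2.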
# SKOV3 = assay: as above; conditions: Gynecologic cancer cell panel viability, ATPlite luminescence, 48 h; series mostly up to 57.5 µM
# Outline: as §1
# Tov-21-G = assay: as above; conditions: Gynecologic cancer cell panel viability, ATPlite luminescence, 48 h; series mostly up to 57.5 µM
# Outline: as §1
# Tov112D = assay: as above; conditions: Gynecologic cancer cell panel viability, ATPlite luminescence, 48 h; series mostly up to 57.5 µM
# Outline: as §1
# [1] = Drug repurposing screens with cells derived from glioblastoma tumor samples (AID 1345199); conditions: GBM patient neurospheres viability, ATP luminescence, 48 h; note: nearly all actives have a fitted effect of over 40% in size
# Outline: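 Four patient lines of CD133+ GBM neurospheres were screened at several concentrations; hits were retested in those lines plus three slower-growing GBM lines, using 48-hour treatment and ATP-based viability.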
# [2] = at 45.9 µM (top of the series), tumour line B
# [3] = at 45.9 µM (top of the series), tumour line D
# [4] = at 46 µM (top of the series), tumour line A
# [5] = at 46.1 µM (top of the series), tumour line C
# [6] = at 20 µM (top of the series), tumour line C
# [7] = at 21.2 µM (top of the series), tumour line B
# [8] = at 21.2 µM (top of the series), tumour line D
# Potency is the fitted concentration of half-maximal effect.
compound,measurement,setting,value
CC[N+](CC)(CCNC(=O)C(=O)NCC[N+](CC)(CC)Cc1ccccc1Cl)Cc1ccccc1Cl,Potency,PA-1,inactive
same,Potency,SKOV3,inactive
same,Potency,Tov-21-G,inactive
same,Potency,Tov112D,inactive
same,"activity, negative = cell killing",[1]; [2],-6.34%
same,"activity, negative = cell killing",[1]; [3],-19.6%
same,"activity, negative = cell killing",[1]; [4],-23.4%
same,"activity, negative = cell killing",[1]; [5],15.3%
CC(=O)CC(c1ccc([N+](=O)[O-])cc1)c1c(O)c2ccccc2oc1=O (configuration not stated),Potency,PA-1,inactive
same,Potency,SKOV3,inactive
same,Potency,Tov-21-G,inactive
same,Potency,Tov112D,inactive
same,"activity, negative = cell killing",[1]; [6],0.914%
same,"activity, negative = cell killing",[1]; [7],-11%
same,"activity, negative = cell killing",[1]; [8],-16.8%
O=c1[nH]c(=O)n([C@H]2C[C@H](O)[C@@H](CO)O2)cc1C(F)(F)F,Potency,PA-1,8.91 µM (active)
same,Potency,SKOV3,inactive
same,Potency,Tov-21-G,inactive
same,Potency,Tov112D,11.2 µM (active)
same,"activity, negative = cell killing",[1]; [3],-28.4%
same,"activity, negative = cell killing",[1]; [5],-13.3%
OC[C@H]1O[C@H](O[C@]2(CCl)O[C@H](CCl)[C@@H](O)[C@@H]2O)[C@H](O)[C@@H](O)[C@H]1Cl,Potency,PA-1,inactive
same,Potency,SKOV3,inactive
same,Potency,Tov-21-G,inactive
same,Potency,Tov112D,inactive
CCCCS(=O)(=O)N[C@@H](Cc1ccc(OCCCCC2CCNCC2)cc1)C(=O)O,Potency,PA-1,inactive
same,Potency,SKOV3,inactive
same,Potency,Tov-21-G,inactive
same,Potency,Tov112D,inactive
same,"activity, negative = cell killing",[1]; [2],-17.7%
same,"activity, negative = cell killing",[1]; [3],-22%
same,"activity, negative = cell killing",[1]; [5],-12.3%
same,Potency,[1]; tumour line A,11.2 µM (active)
COc1cc2c(cc1OC)C(C(C(=O)N(CCc1ccc(OC)c(OC)c1OC)CCc1ccc(OC)c(OC)c1OC)c1ccccc1)=NCC2 (configuration not stated),Potency,PA-1,inactive
same,Potency,SKOV3,inactive
same,Potency,Tov-21-G,inactive
same,Potency,Tov112D,inactive
O=C(Nc1ccc(Cl)c(Cl)c1)C1CC1,Potency,PA-1,inactive
same,Potency,SKOV3,inactive
same,Potency,Tov-21-G,inactive
same,Potency,Tov112D,inactive
same,"activity, negative = cell killing",[1]; [2],-26.9%
same,Potency,[1]; tumour line A,28.2 µM (active)
same,Potency,[1]; tumour line C,23.1 µM (active)
same,Potency,[1]; tumour line D,20 µM (active)
COC(=O)CCc1ccc(OCC(O)CNC(C)C)cc1 (configuration not stated),Potency,PA-1,inactive
same,Potency,SKOV3,inactive
same,Potency,Tov-21-G,inactive
same,Potency,Tov112D,inactive
same,"activity, negative = cell killing",[1]; [2],-6.72%
same,"activity, negative = cell killing",[1]; [3],-12.4%
same,"activity, negative = cell killing",[1]; [5],-12.3%
COC(=O)C1=C(C)NC(C)=C(C(=O)O[C@@H]2CCCN(Cc3ccccc3)C2)[C@@H]1c1cccc([N+](=O)[O-])c1,Potency,PA-1,inactive
same,Potency,SKOV3,inactive
same,Potency,Tov-21-G,inactive
same,Potency,Tov112D,inactive
OC(CCN1CCCCC1)(c1ccccc1)c1ccccc1,Potency,PA-1,inactive
same,Potency,SKOV3,inactive
same,Potency,Tov-21-G,inactive
same,Potency,Tov112D,inactive
same,"activity, negative = cell killing",[1]; [2],-13.7%
same,"activity, negative = cell killing",[1]; [3],-5.27%
same,"activity, negative = cell killing",[1]; [5],4.07%
same,Potency,[1]; tumour line A,12.6 µM (active)
C=C1C(=C/C=C2\CCC[C@]3(C)[C@@H]([C@H](C)/C=C/[C@@H](O)C4CC4)CC[C@@H]23)C[C@@H](O)C[C@@H]1O,Potency,PA-1,inactive
same,Potency,SKOV3,inactive
same,Potency,Tov-21-G,inactive
same,Potency,Tov112D,inactive
CCOC(=O)c1cccc(N)c1,Potency,PA-1,inactive
same,Potency,SKOV3,inactive
same,Potency,Tov-21-G,inactive
same,Potency,Tov112D,inactive
same,"activity, negative = cell killing",[1]; [2],-17.6%
same,"activity, negative = cell killing",[1]; [3],2.11%
same,"activity, negative = cell killing",[1]; [5],-0.117%
CCCCCCCCCCCCCCNCCO,Potency,PA-1,inactive
same,Potency,SKOV3,inactive
same,Potency,Tov-21-G,inactive
same,Potency,Tov112D,inactive
Cc1nc2n(c(=O)c1CCN1CCC(c3noc4cc(F)ccc34)CC1)CCC[C@H]2O,Potency,PA-1,inactive
same,Potency,SKOV3,inactive
same,Potency,Tov-21-G,inactive
same,Potency,Tov112D,inactive
same,"activity, negative = cell killing",[1]; [2],-11%
same,"activity, negative = cell killing",[1]; [3],-35.1%
same,"activity, negative = cell killing",[1]; [5],-8.74%
same,Potency,[1]; tumour line A,15.8 µM (active)
O=C(OCCOCCO)c1ccccc1Nc1cccc(C(F)(F)F)c1,Potency,PA-1,inactive
same,Potency,SKOV3,inactive
same,Potency,Tov-21-G,inactive
same,Potency,Tov112D,inactive
same,"activity, negative = cell killing",[1]; [6],-19.4%
same,"activity, negative = cell killing",[1]; [7],0.602%
same,"activity, negative = cell killing",[1]; [8],-4.96%
COc1ccc(CN2CCN(C(c3ccc(F)cc3)c3ccc(F)cc3)CC2)c(OC)c1OC,Potency,PA-1,inactive
same,Potency,SKOV3,inactive
same,Potency,Tov-21-G,inactive
same,Potency,Tov112D,inactive
same,"activity, negative = cell killing",[1]; [5],-24.3%
same,Potency,[1]; tumour line A,3.16 µM (active)
same,Potency,[1]; tumour line D,11.2 µM (active)
c1ccc(OCc2ccc(CCCN3CCOCC3)cc2)cc1,Potency,PA-1,inactive
same,Potency,SKOV3,inactive
same,Potency,Tov-21-G,inactive
same,Potency,Tov112D,inactive
N[C@H](Cc1c[nH]c2ccccc12)C(=O)O,Potency,PA-1,inactive
same,Potency,SKOV3,inactive
same,Potency,Tov-21-G,inactive
same,Potency,Tov112D,inactive
same,"activity, negative = cell killing",[1]; [4],21.7%
same,"activity, negative = cell killing",[1]; [5],0.799%
same,Potency,[1]; tumour line B,35.5 µM (active)
NCCC(O)(P(=O)(O)O)P(=O)(O)O,Potency,PA-1,inactive
same,Potency,SKOV3,inactive
same,Potency,Tov-21-G,inactive
same,Potency,Tov112D,inactive
same,"activity, negative = cell killing",[1]; [2],-6.03%
same,"activity, negative = cell killing",[1]; [3],-13.5%
same,"activity, negative = cell killing",[1]; [4],-19.5%
same,"activity, negative = cell killing",[1]; [5],-12.2%
O=C(Nc1ccc(Oc2ccc(Cl)cc2)c(Cl)c1)c1cc(I)cc(I)c1O,Potency,PA-1,inactive
same,Potency,SKOV3,inactive
same,Potency,Tov-21-G,inactive
same,Potency,Tov112D,inactive
NC[C@H]1O[C@H](O[C@H]2[C@H](O[C@@H]3O[C@H](CO)[C@@H](O)[C@H]3O)C(O)[C@H](N)C[C@@H]2N)[C@H](N)[C@@H](O)[C@@H]1O (some centres not stated),"activity change, negative = cytotoxicity",PA-1,6.06% [at 11.6 µM]
same,"activity change, negative = cytotoxicity",SKOV3,-1.1% [at 11.6 µM]
same,"activity change, negative = cytotoxicity",Tov-21-G,9.27% [at 11.6 µM]
same,"activity change, negative = cytotoxicity",Tov112D,13.5% [at 11.6 µM]
same,"activity, negative = cell killing",[1]; [7],-5.37%
same,"activity, negative = cell killing",[1]; [8],0.454%
Cc1cc2c(cc1CC(=O)c1sccc1S(=O)(=O)Nc1onc(C)c1Cl)OCO2,Potency,PA-1,inactive
same,Potency,SKOV3,inactive
same,Potency,Tov-21-G,inactive
same,Potency,Tov112D,inactive
CC1=C(C(=O)OC(C)C)C(c2cccc([N+](=O)[O-])c2)C(C(=O)OC2CN(C(c3ccccc3)c3ccccc3)C2)=C(N)N1 (configuration not stated),Potency,PA-1,inactive
same,Potency,SKOV3,inactive
same,Potency,Tov-21-G,inactive
same,Potency,Tov112D,inactive
COc1cccc(CCc2ccccc2OCC(CN(C)C)OC(=O)CCC(=O)O)c1 (configuration not stated),Potency,PA-1,inactive
same,Potency,SKOV3,inactive
same,Potency,Tov-21-G,inactive
same,Potency,Tov112D,inactive

# Reference: PubChem BioAssay (NCATS)
